# The supplement of paper PMC8728848
# The sample as a whole holds a higher share of the strongest signals than the screen did.
# How the values were obtained:
# Experiment in all cases: glycan array binding signal (z-score within array); higher = stronger binding
# Details in all cases: glycan notation: IUPAC condensed, linker removed
# [1] = target: Fuc(a1-2)Gal(b1-3)GalNAc(b1-3)Gal
# Procedure, shortened: (§1)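 Columns mapping to the same glycan were averaged after glycan names were converted to IUPAC-condensed notation. The data come from 3228 arrays in the Consortium for Functional Glycomics database, limited to those with an available protein sequence. Binding is reported as a within-array Z-score averaged across arrays of one protein sequence and across linkers.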
# Fuc(a1-2)Gal(b1-3)GlcNAc = target: Fuc(a1-2)Gal(b1-3)GlcNAc
# Procedure, shortened: as §1
# [2] = target: Fuc(a1-2)Gal(b1-4)GlcNAc(b1-2)Man(a1-3)[Fuc(a1-2)Gal(b1-4)GlcNAc(b1-2)Man(a1-6)]Man(b1-4)GlcNAc(b1-4)[Fuc(a1-6)]GlcNAc
# Procedure, shortened: as §1
# [3] = target: Fuc(a1-2)Gal6S(b1-4)Glc6S
# Procedure, shortened: as §1
# [4] = target: Fuc(a1-2)[Gal(a1-3)]Gal(b1-3)GalNAc(b1-3)Gal(a1-4)Gal(b1-4)Glc
# Procedure, shortened: as §1
# [5] = target: Fuc(a1-2)[Gal(a1-3)]Gal(b1-4)[Fuc(a1-3)]Glc
# Procedure, shortened: as §1
# [6] = target: Fuc(a1-2)[GalNAc(a1-3)]Gal(b1-3)GlcNAc(b1-2)Man(a1-3)[Fuc(a1-2)[GalNAc(a1-3)]Gal(b1-3)GlcNAc(b1-2)Man(a1-6)]Man(b1-4)GlcNAc(b1-4)[Fuc(a1-6)]GlcNAc
# Procedure, shortened: as §1
# [7] = target: Fuc(a1-2)[GalNAc(a1-3)]Gal(b1-4)GlcNAc(b1-2)Man
# Procedure, shortened: as §1
# [8] = target: Fuc(a1-3)[Gal(b1-4)]Glc6S
# Procedure, shortened: as §1
# [9] = target: Fuc(a1-3)[Gal(b1-4)]GlcNAc(b1-2)Man(a1-3)[Fuc(a1-3)[Gal(b1-4)]GlcNAc(b1-2)Man(a1-6)]Man(b1-4)GlcNAc(b1-4)GlcNAc
# Procedure, shortened: as §1
# [10] = target: Fuc(a1-3)[Gal(b1-4)]GlcNAc(b1-2)Man(a1-3)[Fuc(a1-3)[Gal(b1-4)]GlcNAc(b1-2)Man(a1-6)]Man(b1-4)GlcNAc(b1-4)[Fuc(a1-6)]GlcNAc
# Procedure, shortened: as §1
# Gal(a1-3)Gal(b1-4)Glc = target: Gal(a1-3)Gal(b1-4)Glc
# Procedure, shortened: as §1
# Gal(a1-3)GalNAc = target: Gal(a1-3)GalNAc
# Procedure, shortened: as §1
# Gal(a1-4)Gal(b1-4)GlcNAc = target: Gal(a1-4)Gal(b1-4)GlcNAc
# Procedure, shortened: as §1
# Gal(b1-3)Gal = target: Gal(b1-3)Gal
# Procedure, shortened: as §1
# [11] = target: Gal(b1-3)GlcNAc(a1-3)Gal(b1-4)GlcNAc
# Procedure, shortened: as §1
# Gal(b1-3)GlcNAc(b1-2)Man = target: Gal(b1-3)GlcNAc(b1-2)Man
# Procedure, shortened: as §1
# [12] = target: Gal(b1-3)GlcNAc(b1-3)GalNAc
# Procedure, shortened: as §1
# [13] = target: Gal(b1-4)GalNAc(b1-3)[Fuc(a1-2)]Gal(b1-4)GlcNAc
# Procedure, shortened: as §1
# [14] = target: Gal(b1-4)GlcNAc(b1-2)Man(a1-3)[GlcNAc(b1-4)][Gal(b1-4)GlcNAc(b1-2)Man(a1-6)]Man(b1-4)GlcNAc(b1-4)GlcNAc
# Procedure, shortened: as §1
# [15] = target: Gal(b1-4)GlcNAc(b1-2)[Gal(b1-4)GlcNAc(b1-6)]Man(a1-6)[Gal(b1-4)GlcNAc(b1-2)Man(a1-3)]Man(b1-4)GlcNAc(b1-4)GlcNAc
# Procedure, shortened: as §1
# [16] = target: Gal(b1-4)GlcNAc(b1-3)Gal(b1-4)GlcNAc(b1-2)Man(a1-3)[Gal(b1-4)GlcNAc(b1-3)Gal(b1-4)GlcNAc(b1-2)Man(a1-6)]Man(b1-4)GlcNAc(b1-4)GlcNAc
# Procedure, shortened: as §1
# Gal(b1-6)Gal = target: Gal(b1-6)Gal
# Procedure, shortened: as §1
# Gal3S6S(b1-4)GlcNAc6S = target: Gal3S6S(b1-4)GlcNAc6S
# Procedure, shortened: as §1
# Gal4S(b1-4)GlcNAc = target: Gal4S(b1-4)GlcNAc
# Procedure, shortened: as §1
# [17] = target: GlcA3S(b1-3)Gal(b1-4)GlcNAc(b1-2)Man
# Procedure, shortened: as §1
# GlcNAc(b1-3)Gal = target: GlcNAc(b1-3)Gal
# Procedure, shortened: as §1
# [18] = target: GlcNAc(b1-3)Gal(b1-4)GlcNAc(b1-2)Man(a1-3)[GlcNAc(b1-3)Gal(b1-4)GlcNAc(b1-2)Man(a1-6)]Man(b1-4)GlcNAc(b1-4)[Fuc(a1-6)]GlcNAc
# Procedure, shortened: as §1
# [19] = target: GlcNAc(b1-3)Gal(b1-4)GlcNAc(b1-2)[GlcNAc(b1-3)Gal(b1-4)GlcNAc(b1-6)]Man(a1-6)[GlcNAc(b1-3)Gal(b1-4)GlcNAc(b1-2)Man(a1-3)]Man(b1-4)GlcNAc(b1-4)GlcNAc
# Procedure, shortened: as §1
# GlcNAc(b1-3)Man = target: GlcNAc(b1-3)Man
# Procedure, shortened: as §1
binder,measurement,setting,value
"Als1 (Candida albicans), P46590 (protein) KTITGVFDSFNSLTWSNAANYAFKGPGYPTWNAVLGWSLDGTSANPGDTFTLNMPCVFKYTTSQTSVDLTADGVKYATCQFYSGEEFTTFSTLTCTVNDALKSSIKAFGTVTLPIAFNVGGTGSSTDLEDSKCFTAGTNTVTFNDGDKDISIDVEFEKSTVDPSGYLYASRVMPSLNKVTTLFVAPQCENGYTSGTMGFSSSNGDVAIDCSNIHIGITKGLNDWNYPVSSESFSYTKTCTSNGIQIKYQNVPAGYRPFIDAYISATDVNQYTLAYTNDYTCAGSRLQSKPFTLRWTGYKNSDAGSNGIVIVATTRTVTDSTTAVTTLPFNPSVDKTKTIEILQPIPTTTITTSYVGVTTSYLTKTAPIGETATVIVDVPYHTTTTVTSEWTGTITTTTTRTNPTDSIDTVVVQVP",glycan array binding signal (z-score),[1],3.32
same,glycan array binding signal (z-score),Fuc(a1-2)Gal(b1-3)GlcNAc,-0.524
same,glycan array binding signal (z-score),[2],1.97
same,glycan array binding signal (z-score),[3],-0.25
same,glycan array binding signal (z-score),[4],-0.049
same,glycan array binding signal (z-score),[5],0.021
same,glycan array binding signal (z-score),[6],-0.413
same,glycan array binding signal (z-score),[7],-0.488
same,glycan array binding signal (z-score),[8],3.38
same,glycan array binding signal (z-score),[9],0.227
same,glycan array binding signal (z-score),[10],0.146
same,glycan array binding signal (z-score),Gal(a1-3)Gal(b1-4)Glc,-0.664
same,glycan array binding signal (z-score),Gal(a1-3)GalNAc,-0.407
same,glycan array binding signal (z-score),Gal(a1-4)Gal(b1-4)GlcNAc,-0.303
same,glycan array binding signal (z-score),Gal(b1-3)Gal,-0.458
same,glycan array binding signal (z-score),[11],-0.432
same,glycan array binding signal (z-score),Gal(b1-3)GlcNAc(b1-2)Man,0.092
same,glycan array binding signal (z-score),[12],-0.05
same,glycan array binding signal (z-score),[13],-0.644
same,glycan array binding signal (z-score),[14],8.37
same,glycan array binding signal (z-score),[15],7.7
same,glycan array binding signal (z-score),[16],4.19
same,glycan array binding signal (z-score),Gal(b1-6)Gal,-0.739
same,glycan array binding signal (z-score),Gal3S6S(b1-4)GlcNAc6S,3.22
same,glycan array binding signal (z-score),Gal4S(b1-4)GlcNAc,0.401
same,glycan array binding signal (z-score),[17],-0.192
same,glycan array binding signal (z-score),GlcNAc(b1-3)Gal,4.47
same,glycan array binding signal (z-score),[18],-0.201
same,glycan array binding signal (z-score),[19],4.37
same,glycan array binding signal (z-score),GlcNAc(b1-3)Man,-0.282
